# Results from the emibetuzumab library of Makowski et al. (2022).
# Some of the results follow. The hit rate among all sequences tested is not known here.
# B1: VH:VL chains; a variant is named by its letters at X, in order (parent)
# chain 1: QVQLVQSGAEVKKPGASVKVSCKASGYTFTDYXMHWVRQAPGQGLEWMGXVNPNXXXTTYNQKFEGRVTMTTDTSTSTAYMELRSLRSDDTAVYYCARXNXLDXWGQGTTVTVSS
# chain 2: DIQMTQSPSSLSASVGDRVTITCSVSSSVSSIYLHWYQQKPGKAPKLLIYSTSNLASGVPSRFSGSGSGTDFTLTISSLQPEDFATYYCQVYSGYPLTFGGGTKVEIK
# Variants of: B1
# Assay: yeast display scFab, FACS + sequencing
# Conditions: with MET
# How it was run: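 Round-3 sorted and input populations from a heavy-chain CDR mutant scFab yeast library were deep sequenced in two replicates. Sorting used FACS on cells labelled for 3 h at room temperature with 1 nM HGFR-Fc and anti-Myc in PBSB with 1% milk, keeping the top 50% antigen-positive cells. Any sequence seen in both antigen-positive samples was called a binder, while one seen only in the input was called a non-binder.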
row,Variant,antigen binding call
1,VTGEDAGD,no binding
2,YRRGSSLF,binds
3,YRGGGSVF,binds
4,YRRGSSVF,binds
5,YRGANSVF,binds
6,YREEGDVF,no binding
7,VTGGDDSA,no binding
8,VAGTGSSA,no binding
9,VGGGADGV,no binding
10,VEGAASWV,no binding
11,AAGRAYGA,no binding
12,YRRGGSVF,binds
13,YRRAADSD,no binding
14,DETGGSSD,no binding
15,YAGGTSSD,no binding
16,YRTGASSD,binds
17,YRGAASSD,binds
18,YRTGAAAD,binds
19,YRTGAASD,binds
20,SEARSSGY,no binding
21,VTGEDSSD,no binding
22,FRGGDSAD,binds

row,Variant,antigen binding call
1,FRGESSWD,binds
2,DRGGDVSD,no binding
3,FRGESSAD,binds
4,DRGGDDAD,no binding
5,VKGGNVGV,no binding
6,SRRRGSAA,binds
7,FRRRGSAA,binds
8,FRRRGAAA,binds
9,DRRRGSGA,no binding
10,FRRRGAVA,binds
11,VETEGDGF,no binding
12,VETGNSLV,no binding
13,FRRGGAAA,binds
14,FKARGALV,binds
15,FKRRSASV,no binding
16,FKGEGSLV,no binding
17,FKGEGDGV,no binding
18,FKTKNYVV,no binding
19,FKGEGYGV,no binding
20,FKARGASV,binds
21,FKKKDASV,binds
22,SKTKSDAV,no binding

row,Variant,antigen binding call
1,DKEGGSLD,no binding
2,YKEGGAGD,binds
3,YAEESAGD,no binding
4,YKEGGSGD,binds
5,DKEGGAAD,no binding
6,DATGGDAD,no binding
7,DTKAASGV,no binding
8,VEAGDDVV,no binding
9,YRRGSASS,binds
10,SRKKGDGS,no binding
11,YRRGDAGS,binds
12,SRRGGYVS,no binding
13,SRRGSASS,binds
14,YRRGSAGS,binds
15,DRAGDAGS,no binding
16,VEGGTDVV,no binding
17,VATGSSGA,no binding
18,YRRGSSGS,binds
19,YRRGGSGS,binds
20,YAEKDFGV,no binding
21,ATAGSAAV,no binding
22,VRGRGVAV,binds

row,Variant,antigen binding call
1,VRGRGYGV,binds
2,VEGRGDAV,no binding
3,YRAGGVAV,binds
4,YRGRGVAV,binds
5,VKGRAYGV,no binding
6,VRKGGVAV,no binding
7,VRGTGVAV,no binding
8,VEGGGYGV,no binding
9,VTTKGDVF,no binding
10,SEARSYVV,no binding
11,DTREGDAV,no binding
12,YKAGDAAA,binds
13,VKAKGAAA,binds
14,VEAGDAAA,no binding
15,YKAGDDGA,no binding
16,VKAGSAAA,binds
17,YKAKGAAA,binds
18,VKAGSDVA,no binding
19,VEGGGAAA,no binding
20,DAGGGAVA,no binding
21,VTKETFSF,no binding
22,YEGGTDGA,no binding

row,Variant,antigen binding call
1,STTRGAVA,no binding
2,ATTRGAVA,no binding
3,VKARNDLV,no binding
4,YRGRDASF,binds
5,YRGRDAGF,binds
6,YRGRDDWF,no binding
7,DAGKGSVD,no binding
8,STATADWV,no binding
9,VKGRADVD,no binding
10,YRGRGVGS,binds
11,FAGRGVGD,no binding
12,YRGRGVGD,binds
13,SAGRGVGS,no binding
14,FRGRGDGD,binds
15,FRGRGVGD,binds
16,FAGGGDGD,no binding
17,YTGEDAVA,no binding
18,DRGRGDVV,no binding
19,FRGRGDVD,binds
20,FRGRGDGY,binds
